# Columns and labels:
# Experiment in all cases: PBM binding z-score (relative to random genomic background probes); higher = stronger binding; sequences stand for … in GC…GCGATTGACAGCGTAGAATGAAGG
# [1] = test system: FXR:RXRa (NR concentration 270 nM, RXRa partner concentration 90 nM)
# Procedure, shortened: (§1)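 Scanned fluorescence from custom Agilent 4×180K protein-binding microarrays was regression-normalized. Binding z-scores use random background probes as reference. Ligand-free nuclear receptor dimers were incubated on the arrays for 1 h and detected with antibodies against each partner (one per run).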
# [2] = test system: LXRa:RXRa (NR concentration 270 nM, RXRa partner concentration 90 nM)
# Procedure, shortened: as §1
# [3] = test system: LXRa homodimer (NR concentration 270 nM)
# Procedure, shortened: as §1
# [4] = test system: LXRb:RXRa (NR concentration 270 nM, RXRa partner concentration 90 nM)
# Procedure, shortened: as §1
# [5] = test system: LXRb homodimer (NR concentration 270 nM)
# Procedure, shortened: as §1
# [6] = test system: PPARa:RXRa (NR concentration 270 nM, RXRa partner concentration 90 nM)
# Procedure, shortened: as §1
# [7] = test system: PPARg:RXRa (NR concentration 180 nM, RXRa partner concentration 90 nM)
# Procedure, shortened: as §1
# [8] = test system: PPARg:RXRa 270nM:90nM, anti-RXR (NR concentration 270 nM, RXRa partner concentration 90 nM)
# Procedure, shortened: as §1
# [9] = test system: PPARg:RXRa 30nM:10nM, anti-RXR (NR concentration 30 nM, RXRa partner concentration 10 nM)
# Procedure, shortened: as §1
# [10] = test system: PPARg:RXRa 90nM:30nM, anti-RXR (NR concentration 90 nM, RXRa partner concentration 30 nM)
# Procedure, shortened: as §1
# [11] = test system: PPARg:RXRa DBDmut IVT, anti-RXR (DBD mutation: RXRa K156A/R161A, NR concentration 270 nM, RXRa partner concentration 90 nM)
# Procedure, shortened: as §1
# [12] = test system: PPARg:RXRa IVT, anti-PPARg (NR concentration 270 nM, RXRa partner concentration 90 nM)
# Procedure, shortened: as §1
# [13] = test system: PPARg DBDmut:RXRa IVT, anti-PPARg (DBD mutation: PPARg1 K132A/R137A, NR concentration 270 nM, RXRa partner concentration 90 nM)
# Procedure, shortened: as §1
# [14] = test system: PPARg DBDmut IVT, anti-PPARg (DBD mutation: PPARg1 K132A/R137A, NR concentration 270 nM)
# Procedure, shortened: as §1
# [15] = test system: PPARg homodimer (NR concentration 180 nM)
# Procedure, shortened: as §1
# [16] = test system: PXR:RXRa (NR concentration 270 nM, RXRa partner concentration 90 nM)
# Procedure, shortened: as §1
# [17] = test system: PXR homodimer (NR concentration 270 nM)
# Procedure, shortened: as §1
# [18] = test system: RARa:RXR (NR concentration 270 nM, RXRa partner concentration 90 nM)
# Procedure, shortened: as §1
# [19] = test system: RARa homodimer (NR concentration 270 nM)
# Procedure, shortened: as §1
# [20] = test system: RARb:RXRa (NR concentration 270 nM, RXRa partner concentration 90 nM)
# Procedure, shortened: as §1
Sequence,PBM binding z-score [1],PBM binding z-score [2],PBM binding z-score [3],PBM binding z-score [4],PBM binding z-score [5],PBM binding z-score [6],PBM binding z-score [7],PBM binding z-score [8],PBM binding z-score [9],PBM binding z-score [10],PBM binding z-score [11],PBM binding z-score [12],PBM binding z-score [13],PBM binding z-score [14],PBM binding z-score [15],PBM binding z-score [16],PBM binding z-score [17],PBM binding z-score [18],PBM binding z-score [19],PBM binding z-score [20]
CCTACTGGGCCACGACAGGTCATTGATTCAGTGA,0.777,2.99,1.75,1.48,-0.349,2.68,2.81,2.84,0.448,1.68,5.23,5.51,1.69,-0.106,0.946,1.97,0.00199,2.15,-0.183,2.01
CCTACTGGGCCAAAGGTCATTCATTCCAATGCTC,4.99,5.4,5.18,5.18,1.33,6.7,12.2,10.6,10.6,11.8,5.26,6.63,2.52,-0.185,4.56,5.58,2.49,6.3,1.85,4.46
CGTCCAAGGTCAATGCTAGGTCGGTGAAAGCATT,5.99,4.42,0.539,3.19,0.14,4.79,3.29,4.06,1.09,2.58,3.27,3.65,-0.723,-0.78,1.98,3.86,0.759,4.18,0.419,4.95
CGAACTAGGTGATCCAGGACAGTGAATACATTGA,-0.144,-0.403,-0.0294,-0.189,-0.452,1.76,2.3,1.72,0.625,1.09,5.95,5.54,1.12,0.847,0.425,-0.38,0.369,0.202,0.271,0.0644
GCTCGGATGACAAGGTCAGAGCTTTGTCCGTAGA,0.982,1.15,-0.396,0.805,-1.32,1.93,0.116,0.444,-0.707,-0.161,0.0806,0.0489,-1.27,-1.25,0.624,1.51,-0.626,2.09,-1.1,2.61
CCGAGTAGATTATGGGGCATTCAGGCAACGGTGA,0.0957,-0.0855,-0.262,0.275,-0.645,0.18,0.487,0.839,0.0845,0.412,0.855,1,-0.628,-0.679,0.156,-0.457,0.0578,-0.525,-0.197,0.0647
ATCGAAAGGTCGAAGGTTAGTATACCCACCCGAA,4.06,3.5,0.517,3.05,0.649,4.71,4.46,5.12,2.51,4.28,0.165,2.11,1.15,0.865,1.68,3.34,0.404,4.69,1.42,3.76
ACTCGTAGGACAAAGGTCAGAGCTACGCCAGTGA,3.9,4.29,1.39,3.3,0.607,5.11,7.99,7.75,6.47,8.26,1.2,3.67,0.241,0.756,4.17,3.73,0.25,4.94,1.41,4.18
TCATAGAGGTAAAGGTGAAAGTCGAACGATATGA,1.13,1.35,-0.575,1.3,-0.862,3.63,3.74,5.04,3.97,4.88,2.03,3.05,0.77,0.323,0.369,1.15,-0.365,2.03,0.137,2.19
CCTACTAGGCCATCAGGTCATTGATATCAACGTT,2.15,1.63,1.62,2.16,0.844,3.19,3.75,4,2.04,3.5,6.04,5.32,0.857,0.291,1.87,2.04,1.66,2.59,1.47,2.45
CCAGACGGGTGAAAGGTAACTCAGTCTGGTACGC,0.176,0.178,-0.5,0.239,-0.986,2.87,4.88,5.6,3.4,5.98,0.482,2.35,-1,-1.51,0.107,0.559,-0.486,1.55,-0.431,0.652
CCGACTGAGGCAAAGGTTACCATACTCAGTACGA,0.7,1.19,-0.159,1.48,-0.611,3.69,6.77,6.76,4.81,6.88,0.849,2.47,-0.356,-0.203,1.16,1.56,0.0581,2.31,0.408,1.78
GCATATAGGTAATACAAGGTGAAGGTCCGATTGT,0.87,1.46,0.0259,0.247,-0.268,1.09,1.25,1.12,0.453,0.748,4.57,3.17,0.671,0.932,0.421,0.391,0.248,1.23,0.491,0.573
GCTAGTTGGTCAGTAAAAGGTCACACACCGGTCG,3.43,4.13,4.61,3.79,0.823,4.31,3.03,4.23,2.21,4.37,1.12,2.86,-0.0862,0.91,4.27,4.95,1.3,5.91,3.23,4.19

# Reference: the supplement of paper PMC6555819
